Among all 68,000 compounds or so, about 2,700 (4%) showed an effect of 50% or more. The full list was thinned out, with strong results kept by preference.

In this experiment the test system is Plasmodium berghei. Put plainly: Screen against P. berghei liver stage (PbLuc), transformed with Luciferase, at 2uM. Format: functional, HepG2. Conditions: tested at 2 uM.
`CC(C)c1sc(Cl)nc1C(=O)N1CCN(c2ccccn2)CC1`: the INHIBITION amounted to 20.42%.

Regarding `O=C1NCCCCC1NC(=O)C1(c2ccccc2)CCOCC1` (centres undefined), the INHIBITION was determined as -20.35%.

Take `CC(C)c1nnc(CN(C)C(c2ccccc2)c2ccc(F)cc2)o1` (centres undefined): the INHIBITION is -7.07%.

On to `COCCn1c2c(ccc1=O)CC(NCc1cccnc1OC)CC2` (centres undefined), for which the INHIBITION came out at -1.81%.

In the case of `CC(=O)Nc1cc(C(=O)N2CCOCC2c2ccc(C)o2)ccc1F` (centres undefined), the INHIBITION was found to be 44.99%.

With `Cc1c(F)cccc1S(=O)(=O)N(C)CC(C)O` (centres undefined), the INHIBITION worked out at 52.38%.

On to `COCCN1C[C@@H](C)[C@@]2(COCCN(C(=O)c3cccs3)C2)C1`, for which the INHIBITION was -3.19%.

In the case of `O=C(c1cccnc1Oc1ccc(Cl)cc1)N1CC[C@@H](O)C1`, the INHIBITION is 18.2%.

In the case of `Cc1ccc(-n2ncc3c2CCCC3N)cc1C` (centres undefined), the INHIBITION stood at -13.35%.

As to `Cc1cc(-c2nnn(CCNS(C)(=O)=O)n2)ccc1F`, the INHIBITION is given as 69.72%.

Consider `CCN(CC)C(=O)[C@@H]1C[C@@H](n2cc(-c3cccc(OC)c3)nn2)CN1`, for which the INHIBITION is 57.75%.

With `CC(C)S(=O)(=O)NC(=O)c1cc(-c2cccc(Cl)c2)no1`, the INHIBITION was determined as 38.67%.

As to `Cc1nn(C)c(Oc2ccccc2)c1CNC1CCOc2ccccc21` (centres undefined), the INHIBITION is listed as -15.64%.

`c1cc(CN2CCC3(CC2)COC(COCC2CC2)C3)ccn1` (centres undefined): the INHIBITION came to 55.57%.

On to `NC(=O)N1CC(OCc2cccc3ccccc23)C1`, for which the INHIBITION is 5.98%.

On to `Cc1c(F)cccc1CN1CCn2nc(CNC(=O)N(C)C)cc2C1`, for which the INHIBITION is 21.08%.

Regarding `CC(C)(NCCCOc1ccc(C#N)cc1)c1nccs1`, the INHIBITION was found to be 9.27%.

As to `COCCn1c2c(ccc1=O)CCN(C(=O)CC1CC1)CC2`, the INHIBITION was found to be -13.68%.

`Cc1ncc(CNC(=O)CCc2cccc(F)c2)c(C2CCCN2C)n1` (centres undefined): the INHIBITION was 7.21%.

With `Cc1ccccc1C(=O)NCCCN1CCc2ccccc2C1`, the INHIBITION was determined as -13.46%.

As for `Cc1nc(N2CCN(C(=O)C3CCCC3)CC2)c2c(n1)c(C)nn2C`, the INHIBITION is on record as -36.89%.

On to `CCS(=O)(=O)c1ccccc1N1CCC(NC2CCCC2)CC1`, for which the INHIBITION was found to be 27.47%.

With `NC(=O)CSCC(=O)NCC1CCCC1`, the INHIBITION is recorded as 60.79%.

Regarding `Cc1nn(C)c(N2CCOCC2)c1CNCC1CCN(C2CC2)C1` (centres undefined), the INHIBITION is listed as 59.03%.

`CC(C)(C)c1cc(CN2CCOCC(O)C2)n[nH]1` (centres undefined): the INHIBITION was -67.78%.

`CCCn1nccc1NC(=O)CN1CCCC1Cn1cccn1` (centres undefined): the INHIBITION came out at 33.9%.

As to `CCCC12CN3CC(C)(CN(C1)C3c1[nH]c(=O)[nH]c(=O)c1C)C2=O` (centres undefined), the INHIBITION amounted to 16.49%.

`CC(=O)NC1CCCN(C(=O)NCc2cccnc2N(C)C)C1` (centres undefined): the INHIBITION is 20.71%.

With `c1ccc2oc(N3CCCC4(CCOC4)C3)nc2c1` (centres undefined), the INHIBITION stood at -14.46%.

Turning to `CC(C)Nc1ncnc2c1CCN(C(=O)[C@H]1CCCO1)CC2`, the INHIBITION came to 35.89%.

For `CCN1CCN(C(=O)c2ccc(=O)n(C)c2)c2ccccc21`, the INHIBITION came out at -22.63%.

With `CN(C)S(=O)(=O)N1C[C@H]2CC[C@@H](C1)N(Cc1ccc(F)c(F)c1)C2`, the INHIBITION was found to be 53.12%.

In the case of `CCc1noc(C(C)N2CCN(Cc3cnc(C)cn3)CC2)n1` (centres undefined), the INHIBITION is given as -1.29%.

As to `Cc1noc([C@H]2C[C@H]3OCC[C@H]3N(Cc3ccncc3)C2)n1`, the INHIBITION is 29.81%.

As for `CCN(Cc1ccncc1)C1CCCN(C/C=C/c2ccc(F)cc2)C1` (centres undefined), the INHIBITION is 27.95%.

Regarding `Cc1nn(C)cc1C(=O)N1CCC(CSc2ccccc2)C1` (centres undefined), the INHIBITION is 3.22%.

As to `CN1C(=O)c2ccc(C(=O)N(Cc3cnn(C)c3)C3CC3)cc2C1=O`, the INHIBITION was found to be 21.14%.

With `c1cnc(-c2cnc(N3CCSCC3)nc2C2CC2)cn1`, the INHIBITION is recorded as -109.23%.

Turning to `O=S(=O)(CCNCc1cc(O)c2cc(F)ccc2n1)N1CCCC1`, the INHIBITION is recorded as -9.89%.

Take `Cc1ccccc1N1CC(C)N(C(=O)CCn2cccn2)CC1=O` (centres undefined): the INHIBITION amounted to 51.08%.

For the compound `CCC(C)C(=O)N(C)Cc1cc(F)ccc1N1CCC(OC)CC1` (centres undefined), the INHIBITION is 15.56%.

As to `CSCC[C@@H](CO)n1ccnc1-c1nccn1C`, the INHIBITION is 17.37%.

In the case of `CS(=O)(=O)c1ccccc1NC(=O)N[C@@H]1c2ccccc2C[C@@H]1O`, the INHIBITION is -11.32%.

On to `Cc1ccc(CNC(=O)Nc2nccs2)cn1`, for which the INHIBITION is recorded as -11.83%.

`CN(C)C(CNCc1nc(-c2ccsc2)no1)c1cccs1` (centres undefined): the INHIBITION came out at 58.14%.

Consider `Cc1cc(CN2C[C@@H]3COC[C@]3(c3nnc(C)o3)C2)no1`, for which the INHIBITION was determined as -83.05%.

Turning to `OC(CNCc1ccccc1C(F)(F)F)c1ccccc1` (centres undefined), the INHIBITION amounted to -2.86%.

`Cc1cc(OCC(=O)N2CCCC(c3noc(C)n3)C2)no1` (centres undefined): the INHIBITION was found to be 6.3%.

For the compound `O=C(NCCc1nnc2n1CCC2)N1CCC2(CCCCC2)C1`, the INHIBITION was determined as -9.03%.

In the case of `O=C(NCc1nnc2n1CCCC2)c1ccc(C2CCCO2)s1` (centres undefined), the INHIBITION was 29.22%.

Regarding `O=C(CCC(F)(F)F)N1CCCC2(CCC(=O)N(CC3CC3)C2)C1` (centres undefined), the INHIBITION is on record as -6.04%.

Take `CC(=O)c1cn(CC(=O)NC(C(=O)O)C(C)C)c2ccccc12` (centres undefined): the INHIBITION came out at -7.53%.

`COCCCNc1ncc(-c2cccc(F)c2)c(-c2nccn2C)n1`: the INHIBITION was determined as -18.57%.

With `O=C(c1ccc2nccnc2c1)N1CCN(CCO)[C@@H]2CS(=O)(=O)C[C@@H]21`, the INHIBITION is listed as 14.82%.

For the compound `Cc1ncc(C(=O)N2CCCC(n3nc(C)nc3C)C2)c(C(C)C)n1` (centres undefined), the INHIBITION stood at 24.02%.

`CC1CCCN(CCNC(=O)c2ccn(-c3ccccc3)n2)C1` (centres undefined): the INHIBITION was -61.61%.

As to `OCCOCCN1CCCC1c1cccc(Cl)c1` (centres undefined), the INHIBITION was determined as -17.64%.

`Cc1nnc2n1CCN(CC(=O)N1CCc3ccccc3C1)C2`: the INHIBITION was 36.64%.

Consider `O=C(Nc1ccccc1)N1CC(C(=O)N2CCCC2)C2(CCOCC2)C1` (centres undefined), for which the INHIBITION is given as 51.72%.

Turning to `c1csc(CN2C[C@@H]3OCCN(CC4CCCO4)[C@@H]3C2)c1` (some centres undefined), the INHIBITION is 20.13%.

For `O=C(c1ccccc1)N1CCC2(CC1)CNc1c(F)cccc12`, the INHIBITION worked out at -27.31%.

For `CN1CCN([C@@H]2CN(C(=O)c3cc4cccc(F)c4[nH]3)C[C@H]2O)CC1`, the INHIBITION is -17.65%.

For the compound `Cc1ccc(-c2cn[nH]c2C2CCCN(c3nccc(N)n3)C2)cc1` (centres undefined), the INHIBITION was 58%.

On to `O=C(NCCCNc1ccccn1)NCC1CCS(=O)(=O)C1` (centres undefined), for which the INHIBITION was found to be 41.93%.

Source of the values: ChEMBL document CHEMBL4513216, “Probing the Open Global Health Chemical Diversity Library for Multistage-Active Starting Points for Next-Generation Antimalarials” (ACS Infect Dis, 2020).
